{"source": "PubChem BioAssay (NCATS)", "note": "Records with an inconclusive call do not appear. Activity calls are given as the source filed them.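 How the source made its calls: active means dose-dependent loss of cell ATP signal giving a full or clear fitted curve, ranked by lower potency value; inconclusive means weak partial curve or response only at the top dose; inactive means no loss of viability signal.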 Peptide text beside a SMILES is read from it. Potency means the concentration at half of the fitted maximal effect."}
{"assay": "Cell Viability - Jurkat (AID 426)", "details": "qHTS", "source_text": "NIH Chemical Genomics Center [NCGC]\nNIH Molecular Libraries Screening Centers Network [MLSCN]\nNational Institutes of Environmental Health Sciences [NIEHS]\nNational Toxicology Program [NTP]\nWe have developed a 1536-well cell-based assay for quantitative high throughput screening (qHTS) against a number of cell lines to determine in vitro cytotoxicity of small molecules. This particular assay uses the Jurkat cell line (Clone E6-1) which is derived from the human T cell leukemia.\nNCGC Assay Protocol Summary:\nThe CellTiter-Glo luminescent cell viability assay (Promega) is a homogeneous method to measure the number of viable cells in culture. The end point readout of this assay is based on quantitation of intracellular ATP, an indicator of metabolic activity, using the luciferase reaction. Luciferase catalyzes the oxidation of beetle Luciferin to oxyluciferin and light in the presence of ATP. The luminescent signal is proportional to amount of ATP present.\nUsing the CellTiter-Glo luminescent cell viability assay, the amount of cellular ATP was measured in the Jurkat cell line with complete culture medium following compound treatment for 40 hours. The assay was performed in opaque white Kalypsys 1536-well plates. In the screen, tamoxifen and doxorubicin were used as positive controls. Library compounds were measured for their ability to cause acute toxicity in the cell line, as reflected by a decrease in intracellular ATP levels, in a concentration-dependent manner. […] AC50 values were determined from concentration-response data modeled with the standard Hill equation.\nqHTS protocol for CellTiter Glo Jurkat cellular assay\n[Step] [Parameter] [Value] [Description]\n1. Reagent; 5 uL; 5000 Jurkat cells/well\n3. Controls; 23 nL; Tamoxifen 0.34 uM to 100 uM & Doxorubicin 0.02 nM to 100 uM\n4. Time; 40 hr; 37 °C incubation\n5. Reagent; 5 uL; CellTiter Glo reagent\n6. Time; 20 min; Room Temperature\n7. Detection; Luminescence; Viewlux plate reader\nKeywords: cell viability, cytotoxicity, Jurkat cell line, luminescence, NTPHTS, NTPHTS_NCGC, NIEHS, EPA, DSSTox, MLSMR, MLSCN, NIH Roadmap, qHTS, NCGC"}
{"smiles": "CCCc1cc(=O)[nH]c(=S)[nH]1", "Potency": "> 92 µM (inactive)"}
{"smiles": "CCCCC(CC)COC(=O)C(C#N)=C(c1ccccc1)c1ccccc1", "note": "(stereo unspecified)", "Potency": "> 92 µM (inactive)"}
{"smiles": "CC(=O)Nc1ccc(O)cc1", "Potency": "> 92 µM (inactive)"}
{"smiles": "CS(=O)(=O)OCCCCOS(C)(=O)=O", "Potency": "> 92 µM (inactive)"}
{"smiles": "NS(=O)(=O)c1cc(C(=O)O)c(NCc2ccco2)cc1Cl", "Potency": "> 92 µM (inactive)"}
{"smiles": "CN(C)c1ccc2nc3ccc(=[N+](C)C)cc-3sc2c1", "Potency": "14.2 µM (active)"}
{"smiles": "CCc1nc(N)nc(N)c1-c1ccc(Cl)cc1", "Potency": "3.02 µM (active)"}
{"smiles": "Nc1ccc(S(N)(=O)=O)cc1", "Potency": "> 92 µM (inactive)"}
{"smiles": "COc1c2occc2cc2ccc(=O)oc12", "Potency": "> 92 µM (inactive)"}
{"smiles": "COC(=O)[C@H](Cc1ccccc1)NC(=O)[C@@H](N)CC(=O)O", "note": "(H-Asp-Phe-OMe)", "Potency": "> 92 µM (inactive)"}
{"smiles": "Cc1ccc(C)c(OCCCC(C)(C)C(=O)O)c1", "Potency": "> 92 µM (inactive)"}
